From PubChem BioAssay
CatB mixtures: inhibitors of human cathepsin B in compound mixtures; hit rate 0.06% among 62,000; Purified cathepsin B, AMC dipeptide fluorescence; P07858; inhibition, %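 (ten-compound pools at 5 µM per compound and 50 µM total)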; in the data active = inhibition above about 22%, passing the limit was not always enough
CatL inh: blocks human cathepsin L protease activity; P07711; purified cathepsin L, fluorogenic substrate, fluorescence; inhibition, %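 (tested at 10 µM)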; hit rate 0.17% among 58,000; in the data active = inhibition above about 45%
Target sequence (P07711 114-288 limits assumed): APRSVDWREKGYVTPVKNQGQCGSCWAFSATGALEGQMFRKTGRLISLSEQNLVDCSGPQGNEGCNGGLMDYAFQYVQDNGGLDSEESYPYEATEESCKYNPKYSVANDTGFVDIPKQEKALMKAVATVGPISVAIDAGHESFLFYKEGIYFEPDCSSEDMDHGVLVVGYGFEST
Target sequence (P07711 292-333 limits assumed): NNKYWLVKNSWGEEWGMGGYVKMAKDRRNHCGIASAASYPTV
CatS inh: human cathepsin S inhibition; hit rate 0.06% among 62,000; P25774; inhibition, %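 (tested at 5 µM per compound within 10-compound mixtures)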; recombinant cathepsin S, AMC dipeptide fluorescence, pooled mixtures; AID 501; in the data active = inhibition above about 32%, passing the limit was not always enough
CatB block: inhibitors of human cathepsin B | P07858 | inhibition, %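 (tested at 10 µM)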 | AID 453 | hit rate 0.1% among 63,000 | purified cathepsin B, fluorogenic substrate, fluorescence; in the data active = inhibition above about 21%
Numbers stand for hits; – = inactive; · = no result given. Hits are enriched below; roughly 0.29% of the tested compounds scored in any of these assays.

SMILES | CatB mixtures | CatL inh | CatS inh | CatB block
CN(C)CCNC(=O)c1cc2c(=O)n(C)c3ccccc3c2n1C | – | – | 82.3 | –
COC(=O)C1=C(C)NC(=O)CC1c1cccc(Cl)c1Cl (centres undefined) | – | · | – | –
CCn1c(-c2ccsc2)nc2c1c(=O)[nH]c(=O)n2Cc1ccccc1 | – | – | – | –
CCOC(=O)N1CCC(NC(=O)C2CCCCN2S(=O)(=O)c2ccc(F)cc2)CC1 (centres undefined) | – | 104.2 | – | –
C=CCNC1=C(Cl)C(=O)N(c2ccccc2Cl)C1=O | – | – | – | –
CCOC(=O)c1ccccc1NC(=O)Cn1c(-c2nonc2N)nc2ccccc21 | – | – | – | 58.6
CC(=O)Nc1ccc(S(=O)(=O)N2CCSC2C(=O)O)cc1 (centres undefined) | – | – | – | –
CCOC(=O)C1=C(C)NC(C)=C(C(=O)OC)C1c1cccc(Cl)c1Cl (centres undefined) | – | – | – | 33.5
COc1ccc(C(=O)C(OC(=O)CNC(=O)c2ccco2)c2ccccc2)cc1 (centres undefined) | – | 67.7 | – | 21.3
COc1ccccc1CN(Cc1ccco1)S(=O)(=O)c1ccc(-n2cnnn2)c(OC)c1 | – | – | 59.7 | –
COc1ccc2c3c(cccc13)NN=C2C | – | · | – | –
COc1ccc(S(=O)(=O)N2CCCN(CC(=O)Nc3ccc4c(c3)OCO4)CC2)cc1 | – | – | – | –
COCCn1c(=O)[nH]c2cc(C(=O)NCCN3CCN(c4cccc(Cl)c4)CC3)ccc2c1=O | – | – | – | –
CCOc1ccc(NC2=NC(C(=O)NCc3ccccc3)CC(=O)N2)cc1 (centres undefined) | – | 55.4 | – | –
Cc1nc(CSc2nnc3scc(-c4ccc(Cl)cc4)n23)cs1 | – | · | – | –
O=c1cc(CSc2ccccn2)[nH]c(=O)[nH]1 | – | – | 40.5 | –
Cn1cc(Cl)c(-c2nc3ccccc3[nH]2)n1 | – | – | – | –
C/C(N)=N\S(=O)(=O)c1ccc(Cl)cc1 | – | – | – | 29.4
CCN(CC)CCNC(=O)c1cc2c(=O)n(C)c3ccccc3c2n1C | – | – | 47.6 | –
COc1cccc(CN(Cc2cccnc2)S(=O)(=O)c2ccc(-n3cnnn3)c(C)c2)c1OC | – | – | – | –
Cc1[nH]nc2nc3c(c(OC(=O)c4ccccc4)c12)c(=O)n(C)c(=O)n3C | – | – | – | –
C=CS(=O)(=O)c1ccc(Oc2ccc(S(=O)(=O)C=C)cc2)cc1 | – | – | 38.6 | –
COc1ccc(S(=O)(=O)NC(CC(=O)N2CCc3ccccc32)c2ccco2)cc1 (centres undefined) | – | 49.0 | – | –
CC(=O)N=c1c(C#N)cc2c(=O)n3cccc(C)c3nc2n1CC(C)C | – | – | – | –
COc1ccc(N(CC(=O)Nc2cccc(C)c2C)S(=O)(=O)c2c(C)n[nH]c2C)cc1 | – | – | – | 61.5
SMILES | CatB mixtures | CatL inh | CatS inh | CatB block
COc1ccc(N(CC(=O)NCC2CCCO2)S(=O)(=O)c2c(C)noc2C)cc1 (centres undefined) | – | – | – | 31.7
O=C(CN(Cc1ccccc1)C(=O)c1ccco1)NCc1ccc(F)cc1 | – | – | – | –
Nc1nonc1-c1nc2ccccc2n1Cc1ccccc1 | 42.8 | – | – | –
Nc1nonc1-c1nc2ccccc2n1CC(=O)NC1CCCC1 | – | – | – | –
O=C(CN1CCCN(S(=O)(=O)c2ccc(Br)cc2)CC1)Nc1ccc2c(c1)OCO2 | – | 51.4 | – | –
CCOC(=O)CC(Nc1nc(N2CCOCC2)nc(N2CCOCC2)n1)c1ccccc1Cl (centres undefined) | – | – | – | –
O=C1CC(C(=O)NCc2ccccc2)N=C(N2CCCCC2)N1 (centres undefined) | – | – | – | –
Cc1c(Cl)cccc1NC(=O)CSc1nnc(CCNC(=O)OC(C)(C)C)o1 | – | – | – | –
Cc1nnc2ccc(N3CCN(c4cccc(C(F)(F)F)c4)CC3)nn12 | – | – | – | –
